Only some compounds are listed: those with a hit (about 19% of all), similar ones and a draw of the others.
HT1080 IDH1KD tx = qHTS for induction of synthetic lethality in tumor cells producing 2HG: qHTS for the HT-1080-IDH1KD cell line; HT-1080 IDH1 knockdown viability, ATP luminescence, 48 h; Potency, µM (highest dose often 46.1 µM), inactives show at the top dose activity, negative = toxicity, hits mostly cytotoxic; 360,000 compounds, 2% hits; AID 686971, 2013;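 also: potency is read from the fitted curve at half-maximal effect; 0% = DMSO wells and -100% = cell-free medium wells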
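% activity derives from luminescence (CellTiter-Glo), normalised to DMSO and no-cell wells. HT-1080-IDH1KD cells, 750/well, had 48 h compound exposure at 37 °C.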
DT40 TDP1 no CPT = qHTS for Inhibitors of human tyrosyl-DNA phosphodiesterase 1 (TDP1): qHTS in cells in absence of CPT. 420,000 compounds, 15% hits. Potency, µM (series often up to 46.2 µM), without a hit: at the top dose activity change, negative = growth inhibition, usual class: inhibitors. DT40 Tdp1-/- hTDP1 cells, no CPT, ATP luminescence, 48 h; also: potency is read from the fitted curve at half-maximal effect; nearly all actives have a fitted effect of over 55% in size
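Growth kinetics read by CellTiter-Glo luminescence after ≥48 hr at 37 °C. Cells: DT40 Tdp1-/- stably carrying human TDP1, 400 per well, compound exposure in the absence of CPT (DMSO vehicle).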
ELG1 DNA repair = qHTS screen for small molecules that inhibit ELG1-dependent DNA repair in human embryonic kidney (HEK293T) cells expressing luciferase-tagged ELG1; HEK293T ELG1-luciferase reporter, luminescence, 16 h; DNA damage induced by 5-fluorouridine; Potency, µM (titrated, usually from 46.1 µM), for inactives: at the top dose activity change, negative = inhibition, usual class: inhibitors; 330,000 compounds, 2.3% hits; AID 504467, 2011; also: potency is read from the fitted curve at half-maximal effect; nearly all actives have a fitted effect of over 55% in size
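HEK293T cells expressing luciferase-tagged ELG1 (2,000/well) received 5-Fluorouridine plus compound or DMSO for 16 hr at 37 °C. Luciferase was read by ONE-Glo luminescence after 30 min at room temperature.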
HT1080-NT tox = qHTS for induction of synthetic lethality in tumor cells producing 2HG: qHTS for the HT-1080-NT fibrosarcoma cell line; HT-1080-NT fibrosarcoma viability, CellTiter-Glo ATP luminescence, 48 h; AID 686970, 2013; 360,000 compounds, 1.6% hits; Potency, µM (titrated, usually from 46.1 µM), for inactives: at the top dose activity, negative = less viability, usual class: cytotoxic;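 also: NT is the 2HG producing partner of a matched IDH1 knockdown line; potency is read from the fitted curve at half-maximal effect; 0% = DMSO-treated cells and -100% = media-only wells without cells; nearly all actives have a fitted effect of over 55% in size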
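Viability by CellTiter-Glo luminescence after 48 h compound exposure at 37C of HT-1080-NT cells (750/well, RPMI, 5% FBS). % activity scaled between DMSO wells and medium-only wells, then curve-fitted and categorized by curve class.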
IL-1B inflam inh = qHTS for Inhibitors of Inflammasome Signaling: IL-1-beta AlphaLISA Primary Screen; activity change, % at 57.5 µM; 360,000 compounds, 4.7% hits; THP-1 LPS/ATP IL-1B secretion, AlphaLISA, 16 h; hits give low values; in the data active = activity change below about -50%; inconclusive = mostly about -30% to -49%
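Secreted IL-1B measured by AlphaLISA bead assay after 16 h compound exposure of THP-1 cells; compounds (final up to 57.5 uM) added 1 h before LPS (250 ng/mL) and ATP (1.25 mM) stimulation; lower signal means less secretion.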
DT40 TDP1 CPT = qHTS for Inhibitors of human tyrosyl-DNA phosphodiesterase 1 (TDP1): qHTS in cells in presence of CPT | Potency, µM (series often up to 46.2 µM), without a hit: at the top dose activity change, negative = growth inhibition, hits mostly inhibitors | 420,000 compounds, 12% hits | chicken DT40 Tdp1-/-;hTDP1 cells + 20 nM CPT, ATP luminescence, 48 h; also: potency is read from the fitted curve at half-maximal effect; nearly all actives have a fitted effect of over 55% in size
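Cell growth measured by CellTiter-Glo luminescence after a minimum 48 h, 37 C compound exposure with 20 nM CPT in Tdp1-knockout DT40 cells stably expressing hTDP1, seeded 400/well; qHTS titration format.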
Starred values were filed as active, the others as inactive; ? = inconclusive; . = not tested or not shown. Unless noted, calls follow the shape of the dose curve; as a rule, active = well fitted curve in the direction sought with a large enough effect; inconclusive = small, poorly fitted or top-dose-only effect, or another doubt; inactive = no such curve, though single readings can be large; an effect the other way counts as inactive or inconclusive. Unless noted, % is scaled to controls: 0 for no effect and ±100 for the full control effect.

SMILES	HT1080 IDH1KD tx	DT40 TDP1 no CPT	ELG1 DNA repair	HT1080-NT tox	IL-1B inflam inh	DT40 TDP1 CPT
Cc1ccc2[nH]c3c(=O)n(CC(=O)Nc4ccc(Br)cc4C)ncc3c2c1	.	5.1%	.	.	.	12.1%
COc1ccc(-c2nc(CSc3nc4ncccc4[nH]3)c(C)o2)cc1OC	.	20.6µM*	.	.	.	?
Cc1ccc([N+](=O)[O-])cc1NC(=O)Nc1cccc(F)c1	-11.8%	9.2µM*	16.4µM*	-5.5%	-18.2	4.61µM*
COc1ccc(-c2cc(C(F)(F)F)nc(N3CCCCC3)n2)cc1OC	12.1%	?	-10.8%	25.3%	15.0	?
COc1ncc2nc(CCc3ccccc3)c(=O)n(C3CC3)c2n1	.	?	.	.	.	2.9%
CC1=C(C(=O)OC2CCCCCC2)C(c2c(F)cccc2Cl)CC(=O)N1 (stereo unspecified)	.	16.4µM*	.	.	.	?
O=C(c1cccc(S(=O)(=O)N2CCN(c3ccc(F)cc3)CC2)c1)N1CCCC1	-9.0%	?	-18.2%	-4.9%	-8.5	?
Cc1ccc(S(=O)(=O)c2nc(C)oc2NCc2ccccc2)cc1	.	.	9.6%	.	.	.
O=C(Nc1ccc(F)cc1F)NC1CCN(Cc2c(F)cccc2Cl)CC1	?	20.6µM*	?	-0.8%	.	?
Cc1ccc2cc(CN(Cc3ccc4c(c3)OCO4)Cc3nnnn3Cc3ccco3)c(=O)[nH]c2c1C	-5.8%	23.1µM*	?	-18.6%	0.0	?
CC(C)(C)CNC(=O)C1(C)CCN1C(=O)Cc1ccc(-c2ccccc2)cc1 (stereo unspecified)	?	18.4µM*	.	-21.5%	2.6	23.1µM*
Cc1cccc(/C=C/C(=O)c2ccc(NC3=NCCCS3)cc2)c1	?	7.31µM*	14.1%	?	-86.7*	13µM*
O=C(c1ccc(Cl)cc1)C1CCN(Cc2ccccc2)CC1	-5.3%	?	-5.6%	-4.5%	-13.4	?
Cc1cc(C)cc(CN2CCC(Oc3ccc(C(=O)N4CCCC4)cc3)CC2)c1	?	23.1µM*	9.5%	?	?	20.6µM*
COc1ccccc1-c1c(C)nn2c(N3CCN(c4cccc(Cl)c4)CC3)cc(C)nc12	.	7.1%	.	.	.	-1.1%
COc1ccc(-c2cn3cccnc3n2)cc1NC(=O)Nc1ccc(Cl)cc1	.	16.4µM*	.	.	.	?
CN(C)Cc1c(C(=O)N/N=C/c2cccc3ccccc23)nnn1-c1nonc1N	23.9%	2.9%	17.6%	14.4%	1.2	-7.7%
O=C1c2ccccc2C(=O)c2cc(N3CCCCC3)ccc21	0.4%	?	.	-7.9%	-14.8	?
COc1ccc(CC(=O)NCc2nc3cccnc3n2Cc2ccc(F)cc2)cc1OC	.	?	.	.	.	-29.9%
COCCNC(=O)C[C@H]1C[C@H]2c3cc(NS(=O)(=O)c4ccc(F)cc4)ccc3O[C@H]2[C@H](CO)O1	-3.1%	?	.	5.0%	16.3	?
COc1ccc(OC)c(C(c2c(O)nc(SC)[nH]c2=O)c2c(O)nc(SC)[nH]c2=O)c1	0.2%	-10.5%	-8.1%	6.8%	-13.6	-28.9%
COc1ccc2[nH]cc(CCNc3cc(-c4ccccc4Cl)ncn3)c2c1	.	3.66µM*	.	.	.	?

Screens: PubChem, National Center for Advancing Translational Sciences (NCATS)
